DT40 TDP1 CPT – growth inhibition of DT40 Tdp1-/-;hTDP1 cells with camptothecin (screen for TDP1 inhibitors); chicken DT40 Tdp1-/-;hTDP1 cells + 20 nM CPT, ATP luminescence, 48 h; Potency, µM (doses to about 46.2 µM), for inactives: top-dose activity change, negative = growth inhibition, hits mostly inhibitors; 12% of 420,000 active; further: potency means the concentration at half of the fitted maximal effect; nearly all actives have a fitted effect of over 55% in size
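Chicken DT40 Tdp1-/- cells complemented with human TDP1, 400 cells/well, exposed to compounds plus 20 nM camptothecin for at least 48 h at 37 C; viability read as ATP content by CellTiter-Glo luminescence.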
RORgamma inh – ROR gamma (mouse) transcription inhibition. AID 2551. Drosophila S2 Gal4-RORgamma UAS-luciferase reporter, 20 h. 5.4% of 310,000 active. Potency, µM (doses to about 53.6 µM), inactives show at the highest dose activity change, negative = inhibition, hits mostly inhibitors; further: potency means the concentration at half of the fitted maximal effect; nearly all actives have a fitted effect of over 60% in size
Target sequence (P51450 whole entry, looked up, the tested form may be a part): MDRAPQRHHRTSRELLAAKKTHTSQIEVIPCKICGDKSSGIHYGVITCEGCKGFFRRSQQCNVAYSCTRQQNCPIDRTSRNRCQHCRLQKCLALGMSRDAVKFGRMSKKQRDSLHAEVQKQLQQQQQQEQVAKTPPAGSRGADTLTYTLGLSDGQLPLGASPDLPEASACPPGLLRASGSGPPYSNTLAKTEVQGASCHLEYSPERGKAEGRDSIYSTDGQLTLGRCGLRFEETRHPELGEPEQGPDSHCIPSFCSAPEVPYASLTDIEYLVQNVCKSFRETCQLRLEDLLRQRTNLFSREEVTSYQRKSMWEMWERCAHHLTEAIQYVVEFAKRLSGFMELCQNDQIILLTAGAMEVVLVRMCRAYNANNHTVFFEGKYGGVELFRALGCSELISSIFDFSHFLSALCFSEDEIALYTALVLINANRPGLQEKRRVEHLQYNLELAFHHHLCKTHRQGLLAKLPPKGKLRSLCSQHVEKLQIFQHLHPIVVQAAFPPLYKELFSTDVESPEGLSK
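Schneider cells (Drosophila), stable Gal4 DBD–ROR gamma + UAS-luc; 1 hr cmpd preincubation; Cu2+ induction 700 uM final; 20 hr ambient; luminescence.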
Gal4-VP16 FLuc – Gal4-VP16 reporter inhibition counter-screen; Drosophila S2 Gal4-VP16 UAS-luciferase, luminescence, 20 h; Potency, µM (top dose mostly 53.6 µM), inactives show top-dose activity, negative = inhibition, most hits filed as inhibitors; 3.5% of 310,000 active;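 further: Gal4-VP16 expression switched on by copper sulfate through the metallothionein promoter; potency means the concentration at half of the fitted maximal effect; nearly all actives have a fitted effect of over 50% in size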
IL-1B inflam inh – inhibitors of inflammasome signaling (IL-1 beta secretion); THP-1 LPS/ATP IL-1B secretion, AlphaLISA, 16 h; hits give low values; activity change, % at 57.5 µM; 4.7% of 360,000 active; AID 743279; in the data active means activity change below about -50%; inconclusive means mostly about -30% to -49%
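THP-1 cells pretreated 1 hr with compounds (up to 57.5 uM final), then stimulated with LPS (250 ng/mL final) plus ATP (1.25 mM final); secreted IL-1B measured by AlphaLISA after 16 hr, decreased signal indicating inhibition.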
ELG1 repair inh – inhibitors of ELG1-dependent DNA repair in HEK293T cells | HEK293T ELG1-luciferase reporter, luminescence, 16 h; DNA damage induced by 5-fluorouridine | AID 504467 | Potency, µM (highest dose often 46.1 µM), without a hit: at the highest dose activity change, negative = inhibition, usual class: inhibitors | 2.3% of 330,000 active; further: potency means the concentration at half of the fitted maximal effect; nearly all actives have a fitted effect of over 55% in size
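Cells (2,000 per well) received 5-fluorouridine plus test compound or DMSO and were incubated 16 hr at 37 °C, 5% CO2. Luciferase activity was read by luminescence 30 min after ONE-Glo addition; signal suppression marked inhibition of damage-induced ELG1 function.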
TDP1 cell noCPT – qHTS for Inhibitors of human tyrosyl-DNA phosphodiesterase 1 (TDP1): qHTS in cells in absence of CPT. DT40 Tdp1-/- hTDP1 cells, no CPT, ATP luminescence, 48 h. Potency, µM (highest dose often 46.2 µM), inactives show top-dose activity change, negative = growth inhibition, usual class: inhibitors. 15% of 420,000 active; further: potency means the concentration at half of the fitted maximal effect; nearly all actives have a fitted effect of over 55% in size
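Cells were dispensed at 400 per well, compounds added by pin tool, plates incubated ≥48 hr at 37 °C, then CellTiter-Glo added for 30 min at room temperature before luminescence reading. Line: DT40 Tdp1-/- complemented with hTDP1; camptothecin omitted.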
* hit, by the source's call; ? = inconclusive; nt = not tested or not shown; ! = a repeat was not active; [ ] = remark or other dose. Rows were chosen to be rich in hits. Some 21% of all compounds tested hit in one or more screens of this group. Unless noted, the call rests on the fitted dose curve; in most records, active means well fitted curve in the direction sought with a large enough effect; inconclusive means small, poorly fitted or top-dose-only effect, or another doubt; inactive means no such curve, though single readings can be large; an effect the other way counts as inactive or inconclusive. On the % scale 0 is the no-effect control and ±100 the full control effect.

SMILES	DT40 TDP1 CPT	RORgamma inh	Gal4-VP16 FLuc	IL-1B inflam inh	ELG1 repair inh	TDP1 cell noCPT
CCOc1ccccc1N1CCN(C(=O)Cc2ccc(S(=O)(=O)N3CCOCC3)s2)CC1	?	nt	nt	-11	-4%	21µM*
COCCNC(=O)c1cccc2c1-c1ccccc1C2=O	-1%	5%	5%	12	-7%	6%
CCC(=O)N(C)C[C@H]1Oc2ncc(C#Cc3cccnc3)cc2C(=O)N([C@@H](C)CO)C[C@@H]1C	0%	nt	nt	-5	nt	-8%
Cc1ccc(C)n1/N=C1/NC(=O)CS1	-22%	-41%	4%	19	17%	-5%
Cc1oc(-c2cccc(Cl)c2)nc1CSc1nnc(C)n2c1cc1occc12	-3%	nt	nt	nt	nt	1%
CCOC(=O)N1CCN(S(=O)(=O)N2CCCC(C(=O)NCCc3ccc(OC)c(OC)c3)C2)CC1 (stereo not given)	-4%	5%	4%	-2	?	13%
O=C1CN(S(=O)(=O)c2ccc(Cl)cc2)c2ccccc2N1	13%	-1%	-6%	8	-6%	-2%
CCN(CC)CCCn1c(-c2ccccc2)nc2c(NCc3ccccc3)nc(C)nc21	nt	-4%	-1%	nt	nt	nt
O=c1cc(CSc2nnc(-c3cccs3)n2Cc2ccccc2)nc2sc3ccccc3n12	5.8µM*	?	14µM*	-51*	?	3.7µM*
C[C@]12CCC(=O)C=C1CC[C@H]1[C@@H]3CC[C@](O)(C(=O)CO)[C@@]3(C)C[C@H](O)[C@@]12F	?	-1%	-10%	nt	nt	27µM*!
Cc1csc(NC(=O)c2ccncc2)n1	-14%	-3%	23%	0	?	8%
O=C(c1ccccc1)c1ccc(OCC(O)CNCc2ccc(F)cc2)cc1 (stereo not given)	-2%	-1%	-5%	-72*	-3%	-25%
O=C(CNC(=O)c1ccco1)N/N=C/c1ccccc1[N+](=O)[O-]	-2%	12%	3%	2	-11%	16%
COc1ccc(C2c3c(n(C)c4ccccc34)C(=O)N2CC(=O)Nc2cc(Cl)ccc2C)cc1 (stereo not given)	?	nt	nt	nt	nt	21µM*
COC(=O)c1c(NC(=O)c2ccc(S(=O)(=O)N3CCOCC3)cc2)sc2c1CCN(C)C2	?	-4%	-12%	-75*	-2%	?
Cc1ccc(C)c2c(C)ccnc12	-15%	nt	nt	nt	nt	-4%
Cc1ccccc1-c1nn2c(-c3ccccc3)nnc2s1	-29%	-10%[10 µM]	1%	-19	?	-28%
COc1ccccc1CNC(=O)c1cc(-c2ccc(F)cc2OC)n[nH]1	-22%	nt	nt	-51*	nt	?
COc1ccc(OC)c(C2=CC(=O)C[C@H](c3ccc4c(c3)OCO4)C2)c1	7.3µM*	nt	nt	6	?	10µM*
COCCN=C1OC(=O)N2C(=O)C3=C4C(C[C@H]5C(=O)N(CC(=O)OC)C(=O)[C@H]5[C@H]4[C@@]12Cc1ccccc1)[C@H]1C(=O)N(CC(=O)OC)C(=O)[C@H]1[C@H]3C (stereo not given in full)	nt	11%	10%	nt	nt	nt
O=C(NC1CC1)[C@@H]1C[C@H](Sc2nc3ccccc3[nH]2)CN1CC1CCCCC1	-9%	nt	nt	nt	nt	?
C=CC(=O)N1c2ccccc2Sc2ccc(NC(=O)OCC)cc21	?	nt	nt	-112*	nt	29µM*
Cn1nc(C(C)(C)C)cc1NC(=O)Nc1cc(Cl)cc(Cl)c1	16µM*	?	-11%	-98*	12%	?
Cc1csc(SCC(=O)Nc2nc(-c3ccccc3)cs2)n1	?	?	-4%	-10	?	?
CCc1nn2c(=O)cc(COC(=O)c3ccc(NC(=O)c4cccs4)cc3)nc2s1	6.5µM*	nt	nt	nt	nt	6.5µM*
SMILES	DT40 TDP1 CPT	RORgamma inh	Gal4-VP16 FLuc	IL-1B inflam inh	ELG1 repair inh	TDP1 cell noCPT
CCCC1=C(C(=O)OCC)C(/C=C/c2ccccc2)n2ncnc2N1 (stereo not given)	16µM*	20µM*	-3%	4	?	13µM*
Cc1ccc(S(=O)(=O)N2CCN(C(=O)n3ccnc3)CC2)cc1	0.65µM*	nt	nt	-15	?	12µM*
NCCNS(=O)(=O)c1ccc(Cl)c2ccncc12	nt	4%	3%	nt	nt	nt
COc1cc(NC(=O)c2cc(-c3cccnc3)nc3ccc(C)cc23)c(OC)cc1Cl	nt	39%	-7%[0.365 µM]	nt	?	nt
Cc1nc2ccccn2c1C(=O)N/N=C/c1ccc([N+](=O)[O-])o1	2.9µM*	14µM*	?	28	10µM*	5.8µM*
NS(=O)(=O)c1ccc(-c2ccc(C=C3C(=O)c4ccccc4C3=O)o2)cc1	1%	2%	-12%	20	0%	4%
O=c1[nH]c(Cc2cccs2)nc2scc(-c3ccc(Cl)cc3)c12	13µM*	?	-1%	1	3%	-28%
CC1CCCC(C)N1C(=O)CSc1nc2ccccc2s1 (stereo not given)	?	?	7%	36	?	?
Cc1noc(C)c1-c1ccc2ncnc(Nc3ccc(F)cc3)c2c1	?	-7%	7%	nt	nt	?
COc1ccc(OC)c(C(O)c2ncc(-c3ccccc3Cl)[nH]2)c1 (stereo not given)	-110%	nt	nt	1	nt	-42%
COCCCNC(=O)C1CCN(c2nc3ccc(C)cc3[nH]2)CC1	-16%	nt	nt	nt	nt	-14%
COC(=O)Cc1[nH]nc2c1C(C1C=CCCC1)C(C#N)=C(N)O2 (stereo not given)	?	8%	-18%	-62*	2%	26µM*
CCCNC(=O)C1(C)CCCN(CCOc2ccccc2)C1 (stereo not given)	?	nt	nt	-15	nt	?
Cn1c(/C=C/c2cccc([N+](=O)[O-])c2)nc2ccccc2c1=O	-25%	3%	2%	-14	-3%	1%
COc1ccccc1-c1cnc(C(O)c2ccc(C)cc2)[nH]1 (stereo not given)	-27%	nt	nt	0	nt	18µM*
Cc1ccc(S(=O)(=O)CCC(=O)Nc2nc3c(s2)CCCC3)cc1	?	-2%	-3%	28	-11%	29µM*
O=C(O)C1CC(c2ccccc2)=Nc2ccccc2S1 (stereo not given)	-20%	8%	-12%	-28	?	-8%
CC(C)Oc1ccc(S(=O)(=O)N2CCOCC2)cc1NC(=O)Cc1cccs1	-22%	nt	nt	-1	-12%	?
COc1ccc(NC(=O)Nc2nnc(SCC(=O)Nc3cccc(C)c3C)s2)cc1	18µM*	nt	nt	nt	nt	7.3µM*
COc1ccc(NS(=O)(=O)c2ccc3c(c2)NC(=O)CCS3)cc1Cl	21µM*	?	?	-1	-9%	18µM*
CCN(CC)CCN1c2ccccc2Sc2ccccc21	?	-29%	-1%	0	2%	?

Screening data: PubChem BioAssay, National Center for Advancing Translational Sciences (NCATS)
